Measured values as given in publication PMC11062922 (Nature Chemical Biology, 2023).
Like-named read-outs stand apart in the source and are kept apart here.

Tests used:
AAK1 = system: AAK1; set-up: species or system human, MV4-11 + K-562 + COLO205 + SK-N-BE2 + OVCAR-8; conditions: read-out: apparent Kd, n = 1
GAK = system: GAK; set-up: species or system human, MV4-11 + K-562 + COLO205 + SK-N-BE2 + OVCAR-8; conditions: read-out: apparent Kd, n = 1
GSK3A = system: GSK3A; set-up: species or system human, MV4-11 + K-562 + COLO205 + SK-N-BE2 + OVCAR-8; conditions: read-out: apparent Kd, compound concentrations: 100 nM and 1000 nM (sheet 'Samples'), n = 1
GSK3B = system: GSK3B; set-up: species or system human, MV4-11 + K-562 + COLO205 + SK-N-BE2 + OVCAR-8; conditions: read-out: apparent Kd, compound concentrations: 100 nM and 1000 nM (sheet 'Samples'), n = 1
BMP2K = system: BMP2K; set-up: species or system human, MV4-11 + K-562 + COLO205 + SK-N-BE2 + OVCAR-8; conditions: read-out: apparent Kd, n = 1
CLK1 = system: CLK1; set-up: species or system human, MV4-11 + K-562 + COLO205 + SK-N-BE2 + OVCAR-8; conditions: read-out: apparent Kd; compound concentrations: 100 nM and 1000 nM (sheet 'Samples'), CATDS: 0.21779714475359599; n = 1
CLK4 = system: CLK4; set-up: species or system human, MV4-11 + K-562 + COLO205 + SK-N-BE2 + OVCAR-8; conditions: read-out: apparent Kd, n = 1
MELK = system: MELK; set-up: species or system human, MV4-11 + K-562 + COLO205 + SK-N-BE2 + OVCAR-8; conditions: read-out: apparent Kd, n = 1
Q6ZSR9 = Q6ZSR9 (human, UniProt Q6ZSR9); set-up: species or system MV4-11 + K-562 + COLO205 + SK-N-BE2 + OVCAR-8; conditions: read-out: apparent Kd, n = 1
RET = system: RET; set-up: species or system human, MV4-11 + K-562 + COLO205 + SK-N-BE2 + OVCAR-8; conditions: read-out: apparent Kd, n = 1
FLT4 = system: FLT4; set-up: species or system human, MV4-11 + K-562 + COLO205 + SK-N-BE2 + OVCAR-8; conditions: read-out: apparent Kd, n = 1
CSNK2A1;CSNK2A3 = system: CSNK2A1;CSNK2A3; set-up: species or system human, MV4-11 + K-562 + COLO205 + SK-N-BE2 + OVCAR-8; conditions: read-out: apparent Kd, n = 1
CSNK2A2 = system: CSNK2A2; set-up: species or system human, MV4-11 + K-562 + COLO205 + SK-N-BE2 + OVCAR-8; conditions: read-out: apparent Kd, n = 1
FLT3 = system: FLT3; set-up: species or system human, MV4-11 + K-562 + COLO205 + SK-N-BE2 + OVCAR-8; conditions: read-out: apparent Kd, n = 1
NUAK1 = system: NUAK1; set-up: species or system human, MV4-11 + K-562 + COLO205 + SK-N-BE2 + OVCAR-8; conditions: read-out: apparent Kd, n = 1
PAK4 = system: PAK4; set-up: species or system human, MV4-11 + K-562 + COLO205 + SK-N-BE2 + OVCAR-8; conditions: read-out: apparent Kd, n = 1
PKN1 = system: PKN1; set-up: species or system human, MV4-11 + K-562 + COLO205 + SK-N-BE2 + OVCAR-8; conditions: read-out: apparent Kd; compound concentrations:100 nM and 1000 nM (sheet 'Samples'); n = 1
SIK2 = system: SIK2; set-up: species or system human, MV4-11 + K-562 + COLO205 + SK-N-BE2 + OVCAR-8; conditions: read-out: apparent Kd; compound concentrations:100 nM and 1000 nM (sheet 'Samples'); n = 1
[1] = compound concentrations:100 nM and 1000 nM (sheet 'Samples')

Q6ZSR9, sequence (Q6ZSR9 whole entry, looked up): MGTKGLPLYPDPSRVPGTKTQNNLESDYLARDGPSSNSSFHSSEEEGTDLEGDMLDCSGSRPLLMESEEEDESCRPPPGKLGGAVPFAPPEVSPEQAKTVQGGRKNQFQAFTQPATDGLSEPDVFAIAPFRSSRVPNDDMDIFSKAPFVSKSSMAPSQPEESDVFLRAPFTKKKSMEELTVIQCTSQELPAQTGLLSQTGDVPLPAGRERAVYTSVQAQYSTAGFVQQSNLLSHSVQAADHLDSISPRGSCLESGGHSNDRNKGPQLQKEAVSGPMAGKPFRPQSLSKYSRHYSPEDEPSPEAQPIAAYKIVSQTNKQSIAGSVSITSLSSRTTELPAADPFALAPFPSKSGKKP

COc1ccc(Nc2nccc(NCCNC(=O)Nc3cc(C)ccc3C)n2)cc1 [GSK1379899A]
potency estimated from few doses (AAK1; compound concentrations: 100 nM and 1000 nM (sheet 'Samples'), CATDS: 4.14189738717365E-2): 1930 nM
potency estimated from few doses (GAK; compound concentrations: 100 nM and 1000 nM (sheet 'Samples'), CATDS: 4.9044286773088197E-2): 1220 nM
potency estimated from few doses (GSK3A; CATDS: 0.21656856359749399): 102 nM
potency estimated from few doses (GSK3B; CATDS: 4.8399492982865999E-2): 1260 nM

CNc1nccc(-c2ccc3c(N)n[nH]c3c2)n1 [GSK2206003A]
potency estimated from few doses (AAK1; compound concentrations: 100 nM and 1000 nM (sheet 'Samples'), CATDS: 0.11797009071744601): 108 nM
potency estimated from few doses (BMP2K; compound concentrations: 100 nM and 1000 nM (sheet 'Samples'), CATDS: 5.7170227951540302E-2): 897 nM
potency estimated from few doses (CLK1): 36.5 nM
potency estimated from few doses (CLK4; compound concentrations: 100 nM and 1000 nM (sheet 'Samples'), CATDS: 0.18290440862860499): 48 nM
potency estimated from few doses (MELK; compound concentrations: 100 nM and 1000 nM (sheet 'Samples'), CATDS: 0.103385588540624): 145 nM
potency estimated from few doses (Q6ZSR9; compound concentrations: 100 nM and 1000 nM (sheet 'Samples'), CATDS: 0.14345562945172299): 73.1 nM
potency estimated from few doses (RET; compound concentrations: 100 nM and 1000 nM (sheet 'Samples'), CATDS: 0.14057536576690199): 76 nM

Cl.Cn1cc(C2=C(c3c4n(c5ccccc35)CCNC4)C(=O)NC2=O)c2ccccc21 [RO0318365-001]
potency estimated from few doses (AAK1; compound concentrations: 100 nM and 1000 nM (sheet 'Samples'), CATDS: 5.2349611072723602E-2): 1480 nM
potency estimated from few doses (FLT4; compound concentrations: 100 nM and 1000 nM (sheet 'Samples'), CATDS: 5.0705018296343198E-2): 1610 nM
potency estimated from few doses (GAK; compound concentrations: 100 nM and 1000 nM (sheet 'Samples'), CATDS: 6.7472142671723495E-2): 831 nM
potency estimated from few doses (GSK3A; CATDS: 0.111142354700942): 357 nM
potency estimated from few doses (GSK3B; CATDS: 0.121394136436775): 314 nM
potency estimated from few doses (Q6ZSR9; compound concentrations: 100 nM and 1000 nM (sheet 'Samples'), CATDS: 5.14338241951754E-2): 1550 nM
potency estimated from few doses (RET; compound concentrations: 100 nM and 1000 nM (sheet 'Samples'), CATDS: 5.70762931789019E-2): 1190 nM

NS(=O)(=O)c1ccc(N/C=C2\C(=O)Nc3ccc4ncsc4c32)cc1 [GW297361X]
potency estimated from few doses (AAK1; compound concentrations: 100 nM and 1000 nM (sheet 'Samples'), CATDS: 4.1332868698359997E-2): 785 nM
potency estimated from few doses (BMP2K; compound concentrations: 100 nM and 1000 nM (sheet 'Samples'), CATDS: 4.6280622165998701E-2): 615 nM
potency estimated from few doses (CLK4; compound concentrations: 100 nM and 1000 nM (sheet 'Samples'), CATDS: 3.6697746350308501E-2): 1050 nM
potency estimated from few doses (CSNK2A1;CSNK2A3; compound concentrations: 100 nM and 1000 nM (sheet 'Samples'), CATDS: 3.0344109186555501E-2): 1830 nM
potency estimated from few doses (CSNK2A2; compound concentrations: 100 nM and 1000 nM (sheet 'Samples'), CATDS: 3.6316988085140701E-2): 1070 nM
potency estimated from few doses (FLT3; compound concentrations: 100 nM and 1000 nM (sheet 'Samples'), CATDS: 4.1021562023835299E-2): 799 nM
potency estimated from few doses (NUAK1; compound concentrations: 100 nM and 1000 nM (sheet 'Samples'), CATDS: 0.30685592880619): 33.6 nM
potency estimated from few doses (Q6ZSR9; compound concentrations: 100 nM and 1000 nM (sheet 'Samples'), CATDS: 3.8953206873676101E-2): 902 nM

Nc1nc(-c2ccc3c(N)n[nH]c3c2)cc(N2CCCC(NC(=O)c3ccccc3)C2)n1 (stereo not shown) [GSK2286775B]
potency estimated from few doses (AAK1; [1]): 826 nM
potency estimated from few doses (Q6ZSR9; [1]): 821 nM

Cl.Cl.NCC(NCc1ccc(-c2ccnc3[nH]ccc23)s1)c1ccccc1.NCC(NCc1ccc(-c2ccnc3[nH]ccc23)s1)c1ccccc1 (stereo not shown) [GSK1321565A]
potency estimated from few doses (AAK1; [1]): 820 nM
potency estimated from few doses (BMP2K; [1]): 982 nM
potency estimated from few doses (Q6ZSR9; [1]): 942 nM

COc1cc[nH]c1/C=C1\C(=O)Nc2ccc(F)c(C#C[C@@H](O)[C@@H](N)[C@@H](C)O)c21 [RO0283120-000]
potency estimated from few doses (AAK1; [1]): 171 nM
potency estimated from few doses (BMP2K; [1]): 84.3 nM
potency estimated from few doses (CLK4; [1]): 1360 nM
potency estimated from few doses (CSNK2A1;CSNK2A3; [1]): 750 nM
potency estimated from few doses (CSNK2A2; [1]): 497 nM
potency estimated from few doses (FLT3; [1]): 59.3 nM
potency estimated from few doses (FLT4; [1]): 1670 nM
potency estimated from few doses (GAK; [1]): 868 nM
potency estimated from few doses (MELK; [1]): 679 nM
potency estimated from few doses (NUAK1; [1]): 20.3 nM
potency estimated from few doses (PAK4; [1]): 350 nM
potency estimated from few doses (PKN1): 959 nM
potency estimated from few doses (Q6ZSR9; [1]): 208 nM
potency estimated from few doses (RET; [1]): 117 nM
potency estimated from few doses (SIK2): 878 nM

COc1cc[nH]c1/C=C1\C(=O)Nc2ccc(F)c(I)c21 [RO0281567-000]
potency estimated from few doses (AAK1; compound concentrations: 100 nM and 1000 nM (sheet 'Samples'), CATDS: 0.16412118246726901): 568 nM
potency estimated from few doses (BMP2K; compound concentrations: 100 nM and 1000 nM (sheet 'Samples'), CATDS: 0.232255536891084): 309 nM
potency estimated from few doses (FLT3; compound concentrations: 100 nM and 1000 nM (sheet 'Samples'), CATDS: 0.206841572593601): 374 nM
potency estimated from few doses (GSK3A; CATDS: 0.11117571470946799): 1460 nM
potency estimated from few doses (Q6ZSR9; compound concentrations: 100 nM and 1000 nM (sheet 'Samples'), CATDS: 0.16614751317759599): 555 nM

CN[C@H](C#Cc1c(F)ccc2c1/C(=C/c1[nH]ccc1OC)C(=O)N2)CO.Cl [RO0283049-001]
potency estimated from few doses (AAK1; compound concentrations: 100 nM and 1000 nM (sheet 'Samples'), CATDS: 2.8240152121160999E-2): 574 nM
potency estimated from few doses (BMP2K; compound concentrations: 100 nM and 1000 nM (sheet 'Samples'), CATDS: 7.2716114591836398E-2): 79.8 nM
potency estimated from few doses (CSNK2A1;CSNK2A3; compound concentrations: 100 nM and 1000 nM (sheet 'Samples'), CATDS: 2.0504154829503698E-2): 1690 nM
potency estimated from few doses (CSNK2A2; compound concentrations: 100 nM and 1000 nM (sheet 'Samples'), CATDS: 2.5963864867474401E-2): 730 nM
potency estimated from few doses (FLT3; compound concentrations: 100 nM and 1000 nM (sheet 'Samples'), CATDS: 0.132856529197414): 31.3 nM
potency estimated from few doses (GAK; compound concentrations: 100 nM and 1000 nM (sheet 'Samples'), CATDS: 2.5381960568832601E-2): 781 nM
potency estimated from few doses (GSK3A; CATDS: 5.21732936396841E-2): 145 nM
potency estimated from few doses (GSK3B; CATDS: 5.3689374792110299E-2): 137 nM
potency estimated from few doses (MELK; compound concentrations: 100 nM and 1000 nM (sheet 'Samples'), CATDS: 2.5364281194585201E-2): 783 nM
potency estimated from few doses (NUAK1; compound concentrations: 100 nM and 1000 nM (sheet 'Samples'), CATDS: 5.6502774837069003E-2): 125 nM
potency estimated from few doses (PAK4; compound concentrations: 100 nM and 1000 nM (sheet 'Samples'), CATDS: 2.6532527955357901E-2): 685 nM
potency estimated from few doses (Q6ZSR9; compound concentrations: 100 nM and 1000 nM (sheet 'Samples'), CATDS: 2.6998984012354399E-2): 651 nM
potency estimated from few doses (RET; compound concentrations: 100 nM and 1000 nM (sheet 'Samples'), CATDS: 3.2863733799292097E-2): 389 nM
